Measured values as given in PubChem BioAssay AID620 (Sanford-Burnham Center for Chemical Genomics, 2007).
In all, about 87,000 compounds went through this assay and about 360 (0.41%) were called active. Only a selection was taken, and actives are over-represented in it overall. Unmarked numbers belong to inactive results. Cut-off read from the data, not from the text of the source: active = cytotoxicity above about 50%; inactive = the rest.

Assay: HT1080 cell viability loss – fluorescence readout (AID 620);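 note: cells exposed to compound overnight then 4 h with Alamar Blue; 0% = vehicle DMSO and 100% = killing control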
Settings: at 10 µM, active compounds read high
For `CCCn1c(NCc2ccc(C)o2)nc2ccccc21`, the cytotoxicity was 0.5%. For `CC(C)Cn1c(=O)c2c(c3ccccc31)OC(C)C(=O)N2` (configuration not stated), the cytotoxicity was -0.6%. With `Cc1ccc(C2C(C#N)=C(N)Oc3n[nH]c(C)c32)cc1` (configuration not stated) the cytotoxicity was 1.3%. `Cc1ccc(OCc2nn3c(-c4n[nH]c5c4CCC5)nnc3s2)cc1` showed a cytotoxicity of 3.7%. For `CCOc1cc(N2CCOCC2)c(OCC)cc1NS(=O)(=O)c1ccc(Cl)s1`, the cytotoxicity was 51.9% (active). `CO/N=C/C(=N\Nc1ccc(OC)cc1)C(=O)c1ccc(OC)cc1` gave a cytotoxicity of 11.7%. With `O=S(=O)(N1CCOCC1)n1nnc2ccccc21` the cytotoxicity was -4.1%. With `CC(=O)c1ccc(Oc2cc(C)nc(-n3nc(C)cc3C)n2)cc1` the cytotoxicity was 50.3% (active). With `O=C(Nc1ccc(N2CCOCC2)c(Cl)c1)c1cccc(F)c1` the cytotoxicity was 22.9%. With `CCOc1ccccc1NC(=O)CN(c1ccc(C)cc1)S(=O)(=O)c1c(C)noc1C` the cytotoxicity was -3.3%. Work on `CC(SC(=S)N1CCOCC1)C(=O)O` (configuration not stated) yielded a cytotoxicity of 7.1%. `COc1ccc(N2CCCCn3c2nc2c3c(=O)[nH]c(=O)n2C)cc1` showed a cytotoxicity of 3.8%. Work on `CCN(CC)S(=O)(=O)c1ccc(Br)c(OC)c1` yielded a cytotoxicity of -1.2%. In the case of `COc1cc(NC(=O)CN2C(=O)NC(C)(CC(C)C)C2=O)cc(OC)c1` (configuration not stated), the cytotoxicity is reported as -7.9%. In the case of `COc1ccc(N(CC(=O)Nc2cc(Cl)ccc2OC)S(=O)(=O)c2c(C)noc2C)cc1`, the cytotoxicity is reported as 53.8% (active). `CN(C)S(=O)(=O)c1ccc(S(=O)(=O)N(Cc2ccco2)Cc2ccccc2Cl)cc1` gave a cytotoxicity of -1.9%. In the case of `CC(=O)O[C@@]12CO[C@@H]1C[C@H](O)[C@@]1(C)C(=O)[C@H](O)C3=C(C)[C@@H](OC(=O)[C@H](O)[C@@H](NC(=O)OC(C)(C)C)c4ccccc4)C[C@](O)([C@@H](OC(=O)c4ccccc4)[C@H]21)C3(C)C`, the cytotoxicity is reported as 53.7% (active). `O=S(=O)(Nc1ccc2c(c1)OCO2)c1ccc(Br)s1` gave a cytotoxicity of 9.9%. Compound `CCCCNC(=O)c1cc2c(=O)n3cccc(C)c3nc2n(Cc2ccccc2)c1=N` has a cytotoxicity of 19.2%. With `COc1ccccc1-n1cnc2cc(NCc3ccccn3)ccc21` the cytotoxicity was -10%. For `COc1ccc(NS(=O)(=O)c2cc(OC)ccc2NC(=O)c2cc(C)oc2C)cc1`, the cytotoxicity was 54% (active). Compound `COc1cccc(-n2c(SC)nnc2-c2c[nH]c3ccccc23)c1` has a cytotoxicity of 6.9%. Work on `O=C(O)CSc1cccc2cccc(C(=O)O)c12` yielded a cytotoxicity of 3.5%. `COc1ccc(Cl)cc1NC(=O)/C=C\C(=O)O` gave a cytotoxicity of -3.8%. In the case of `Cn1cnc([N+](=O)[O-])c1NC(C)(C)C`, the cytotoxicity is reported as 8.7%. For `O=C(c1ccc(Cl)c(S(=O)(=O)NCc2ccco2)c1)N1CCN(c2ccccc2F)CC1`, the cytotoxicity was 5.8%. `Cc1cc(NCCO)nc(-n2nc(C)cc2C)n1` showed a cytotoxicity of -5.5%. In the case of `Cc1cc(NC(=O)CSc2nnc3c(C)cc4c(C)ccc(C)c4n23)no1`, the cytotoxicity is reported as 58.9% (active). Compound `Cc1ccc(NC(=O)/C(C#N)=C/c2cccs2)c(C)c1` has a cytotoxicity of -7.9%. In the case of `COc1ccc(S(=O)(=O)Nc2cc(Cl)ccc2OC)cc1`, the cytotoxicity is reported as 70.9% (active). For `COC(=O)[C@@]1(Cc2ccccc2)[C@H]2c3cc(C(=O)N(C)C)n(Cc4ccc(S(C)(=O)=O)cc4)c3C[C@H]2CN1C(=O)c1ccccc1`, the cytotoxicity was 2.9%. `Fc1ccc(C2=Nn3c(nnc3-c3n[nH]c4c3CCC4)SC2)cc1` showed a cytotoxicity of 5.8%. Compound `CCOc1ccccc1NC(=O)CN(c1cc(C)cc(C)c1)S(=O)(=O)c1c(C)noc1C` has a cytotoxicity of -7.8%. For `O=C(Nc1ccc(N2CCCC2)c(Cl)c1)c1ccc(Br)o1`, the cytotoxicity was 12.7%. In the case of `O=c1cc(-c2ccccc2)[nH]c2ccccc12`, the cytotoxicity is reported as 67.1% (active). Work on `COc1ccc(OCC(=O)Nc2nc3ccccc3[nH]2)cc1` yielded a cytotoxicity of -8.8%. For `COc1ccc(C2=Nn3c(nnc3-c3ccccc3OC)SC2)cc1OC`, the cytotoxicity was 56.1% (active). Work on `COc1ccc(OC)c(NS(=O)(=O)c2ccc3c(c2)n(C)c(=O)n3C)c1` yielded a cytotoxicity of -7.2%. Compound `COc1ccc(-n2nnnc2-c2cccc(OC)c2)cc1` has a cytotoxicity of 48.1%. Work on `COc1ccc(CC2C(=O)OC(C)(C)OC2=O)cc1` yielded a cytotoxicity of -9.2%. In the case of `Cc1oc(C(=O)O)cc1COc1ccc2c(C)cc(=O)oc2c1`, the cytotoxicity is reported as -7.7%. Compound `COc1ccc2c(c1OC)C(=O)N1c3cccc(Cl)c3C(=O)OC21` (configuration not stated) has a cytotoxicity of 14.4%. With `CC(C)N=C(NC#N)SCc1ccccc1` the cytotoxicity was 0.9%. Work on `CNC(=O)[C@@]1(C)C=C[C@@H](Cc2ccccc2)N1C(=O)OC` yielded a cytotoxicity of -1%. `Cc1cc(C(=O)CSc2nnc(-c3cccs3)n2Cc2ccccc2)c(C)n1C` showed a cytotoxicity of 4.7%. With `CSc1cc(-c2ccccc2)n(Cc2ccc(Cl)cc2Cl)c(=O)c1C#N` the cytotoxicity was -9.5%. Compound `CC(C)Cc1cc(C(=O)Nc2cc(Cl)ccc2Cl)no1` has a cytotoxicity of 1.8%. Work on `Cc1c(NC(=O)c2ccccc2)c(=O)n(-c2ccccc2)n1C` yielded a cytotoxicity of -12.6%. In the case of `Cc1nc2ccc(NC(=O)c3ccc(Cl)c(NC(=O)c4cccs4)c3)cc2s1`, the cytotoxicity is reported as 3.4%. `O=C(CCn1c(=O)sc2ccccc21)NCc1ccccc1` gave a cytotoxicity of 0%. For `C/C(=N\NC(=O)c1ccccn1)C12CC3CC(CC(C3)C1)C2`, the cytotoxicity was -0.9%. In the case of `O=C(CN(C(=O)Cn1nnc(-c2cccs2)n1)c1ccc2c(c1)OCCO2)NCC1CCCO1` (configuration not stated), the cytotoxicity is reported as -1.3%. In the case of `O=S(=O)(Nc1nnc(-c2ccccc2)s1)c1ccc(Cl)cc1`, the cytotoxicity is reported as 5.7%. With `COc1ccc(-n2nnnc2-c2cccnc2)cc1` the cytotoxicity was -4.2%. `Cc1cc(C(C)(C)C)nc2[nH]n(-c3ccccc3)c(=O)c12` gave a cytotoxicity of -2.1%. For `CNc1cc(C)nc(-n2nc(C)cc2C)n1`, the cytotoxicity was 2.1%. In the case of `CCC(=O)N1CCN(c2ccc(NC(=O)c3cc4ccccc4o3)cc2Cl)CC1`, the cytotoxicity is reported as 96.3% (active). For `Cc1ccc(NC(=O)N(CCCN2CCOCC2)Cc2cc3cc4c(cc3[nH]c2=O)OCO4)cc1`, the cytotoxicity was -5.1%. Work on `O=C(NCc1ccc2c(c1)OCO2)c1ccc(CN2CCOCC2)cc1` yielded a cytotoxicity of -0.5%. With `O=C(OCn1ncc(Br)c(Br)c1=O)c1c(F)cccc1F` the cytotoxicity was 100% (active). `COc1ccccc1N(C(=O)c1snc(C(N)=O)c1N)C(C(=O)NC1CCCC1)c1ccco1` (configuration not stated) showed a cytotoxicity of -5.3%. With `COC(=O)Cn1nc(-c2ccccc2)c2ccccc2c1=O` the cytotoxicity was 5.9%. `Cc1cc(C)cc(N(CC(=O)N2CCN(Cc3ccccc3)CC2)S(=O)(=O)c2c(C)noc2C)c1` showed a cytotoxicity of -0.8%. For `O=C(NCc1ccco1)C1CCC(CNS(=O)(=O)c2cccc3cccnc23)CC1` (configuration not stated), the cytotoxicity was -8.6%. For `O=C(CN(c1ccccc1F)S(=O)(=O)c1ccccc1)NC1CCCCCC1`, the cytotoxicity was -8.6%. In the case of `O=C(Nc1nccs1)c1ccc(S(=O)(=O)NCC2CCCCC2)cc1`, the cytotoxicity is reported as -11.1%. For `CC(C)C1N(c2ccccc2)C(N)=C(C#N)C1(C#N)C#N` (configuration not stated), the cytotoxicity was -5.5%. With `COc1cc(C2CC(=O)c3cnc(N4CCN(Cc5ccccc5)CC4)nc3C2)cc(OC)c1OC` (configuration not stated) the cytotoxicity was 52.5% (active). Work on `Cc1ccc(C)c(CN2C(=O)C3(OCCCO3)c3ccccc32)c1` yielded a cytotoxicity of -5.2%. With `COc1ccccc1-n1cnc2cc(C(=O)NCc3ccco3)ccc21` the cytotoxicity was -2.4%. Compound `COc1ccccc1N(CC(=O)NC1CCCCC1)S(C)(=O)=O` has a cytotoxicity of -0.7%. Work on `CCOC(=O)c1[nH]c(C)c(C(=O)Nc2cccc(Cl)c2C)c1C` yielded a cytotoxicity of 33.8%. `COc1ccc(CNC(=O)CSc2nc(-c3ccccc3)cc(-c3cccs3)c2C#N)cc1` showed a cytotoxicity of -13.6%. `Cc1noc(C)c1CSc1nc2ccccc2c(=O)n1-c1ccccc1` showed a cytotoxicity of 48.9%. In the case of `COc1ccc(-c2noc(CN3CCCCC3)n2)cc1OC`, the cytotoxicity is reported as 11.9%. In the case of `CCCCCCN(C(=O)CCCCCN1C(=O)NC(c2ccc([N+](=O)[O-])cc2)C(C(=O)OCc2ccccc2)=C1C)C(C(=O)NCCCC)c1ccc(OCC(=O)OC)c(C(=O)OC)c1` (configuration not stated), the cytotoxicity is reported as -7.3%. Compound `COc1cc(C#N)ccc1OCC(=O)c1ccc2c(c1)OCCO2` has a cytotoxicity of -5.9%. With `CCOC(=O)c1cccc(NC(=O)c2cccnc2)c1` the cytotoxicity was 0.2%. In the case of `COc1cccc2c(=O)n(CC(=O)NC3CCCC3)ccc12`, the cytotoxicity is reported as 2.2%. For `Cc1ccccc1S(=O)(=O)Cc1ccc(C(=O)N2CC(C)CC(C)C2)o1` (configuration not stated), the cytotoxicity was -14.1%. Work on `COc1ccc(NC(=O)CCN2CCN(S(=O)(=O)c3ccc(Cl)cc3)CC2)cc1` yielded a cytotoxicity of -5.2%. With `Cc1csc(NC(=O)c2cc3c(s2)CCC3)n1` the cytotoxicity was 20.8%. With `COc1ccc2nc(-n3c(C)ccc3C)sc2c1` the cytotoxicity was -1.1%. Compound `O=C(CN1CCCC1)N1c2ccccc2Sc2ccc(C(F)(F)F)cc21` has a cytotoxicity of -7.9%. In the case of `CCOC(=O)CSc1nnc(Cn2c(=O)sc3ccccc32)n1C`, the cytotoxicity is reported as 1.9%. For `CC(=O)c1cccc(NC(=O)c2cc3ccccn3n2)c1`, the cytotoxicity was 6.1%. Work on `Nc1c(C(=O)NCc2ccccc2)nnn1Cc1ccc(F)cc1` yielded a cytotoxicity of 1.7%. With `COc1ccc(S(=O)(=O)Nc2cc3c(C(C)=O)c(C)oc3c3ccccc23)cc1` the cytotoxicity was 62.6% (active). `O=S(=O)(c1ccc(S(=O)(=O)N2CCCC2)cc1)N1CCCCCC1` showed a cytotoxicity of 1.4%. `Cc1cccc2cc3c(N)c(C#N)sc3nc12` showed a cytotoxicity of 2.6%. `Cc1ccccc1NC(=O)CN1C(=O)NC2(CCCCC2)C1=O` gave a cytotoxicity of 10%. In the case of `Brc1ccc(C2C3=C(Nc4ncnn42)c2ccccc2OC3c2ccncc2)cc1` (configuration not stated), the cytotoxicity is reported as 44.4%. Compound `COc1cc(C(=O)Nc2nnc(CC(=O)N3CCOCC3)s2)cc(OC)c1OC` has a cytotoxicity of -1%. `COc1ccc2c(c1)C(C1=C(O)CC(C)(C)CC1=O)C1=C(CC(C)(C)CC1=O)O2` (configuration not stated) showed a cytotoxicity of 10.3%. `O=C(COc1ccccc1)N1CCN(S(=O)(=O)c2ccc(Cl)cc2)CC1` showed a cytotoxicity of 17.2%. For `CN1CCN(c2ccc(Cl)cc2NS(=O)(=O)c2ccccc2Cl)CC1`, the cytotoxicity was -1.9%. With `COc1ccccc1NC(=O)c1oc2ccccc2c1NC(=O)c1ccco1` the cytotoxicity was 0.3%. In the case of `Cc1cc(C)n(-c2c(F)c(F)c(CO)c(F)c2F)n1`, the cytotoxicity is reported as -14.3%. With `COc1cc(C2=NOC(C(=O)NCc3ccco3)C2)cc(OC)c1OC` (configuration not stated) the cytotoxicity was 54.4% (active). For `C(=C\c1ccccc1)/CSc1nnc(-c2ccccc2)n1Cc1ccco1`, the cytotoxicity was 53.5% (active). In the case of `Cn1nnnc1Sc1ncnc2scc(-c3ccc(F)cc3)c12`, the cytotoxicity is reported as 20%. Work on `CCNc1ccc(S(=O)(=O)C(F)(F)F)cc1NC(=O)C12CCC(CC1)C2` yielded a cytotoxicity of 0.9%. With `Nc1nonc1C(=O)NCCNCc1cc(Br)ccc1OCc1ccccc1F` the cytotoxicity was 99.7% (active). Compound `O=S(=O)(Nc1cccnc1)c1cccc(C(F)(F)F)c1` has a cytotoxicity of 2.9%. In the case of `CSc1cc(-c2ccccc2)n(Cc2c(Cl)cccc2Cl)c(=O)c1C#N`, the cytotoxicity is reported as 58.7% (active). In the case of `COc1cc(C2=NOC(C(=O)NCc3cccs3)C2)cc(OC)c1OC` (configuration not stated), the cytotoxicity is reported as 58.1% (active). In the case of `CCN(CC)c1ccc(NC(=O)c2cc(OC)cc(OC)c2)c(C)c1`, the cytotoxicity is reported as 59.7% (active).
